Reference: PubChem BioAssay AID1740 (National Center for Advancing Translational Sciences (NCATS), 2009)
Results filed as inconclusive are left out. Entries that show only a call come without a potency. The source made the active and inactive calls. The call rests on the fitted dose curve; in most records, active means well fitted activation curve with a large enough effect; inconclusive means small, poorly fitted or top-dose-only effect; inactive means no such curve, though single readings can be large or run the other way.

experiment: Confirmation Concentration-Response Assay for Enhancers of SMN2 Splice Variant Expression; details: HEK293 SMN2-exon7-luciferase splicing reporter, luminescence, 30-36 h; series mostly up to 46.1 µM
Excerpt: NIH Chemical Genomics Center [NCGC] NIH Molecular Libraries Probe Production centers Network [MLPCN] MLPCN Grant: R03 MH084179-01 Assay Submitter (PI): Elliot Androphy NCGC Assay Overview: Spinal muscular atrophy (SMA) is caused by insufficient levels of the survival motor neuron protein SMN. The SMN locus on chromosome 5q13 contains two inverted copies of SMN called SMN1 and SMN2 which are 99% identical at the amino acid level. SMN1 is a fully functional protein and SMN2 skips exon 7 90% of the time. Skipping of exon 7 produces non-functional protein product. 10% of the SMN2 protein includes exon 7 and is fully functional. In the SMA disease state, mutations in the SMN1 locus are the cause of the disease state. Because only 10% of SMN2 is of the fully functional form, it is not sufficient to overcome the deficiency produced by the loss of the SMN1 product. A therapy that either increase the amount of SMN2 product made or to increase the inclusion of exon 7 has been proposed for the treatment of SMA. We have designed an assay to identify small molecules that can increase the amount of functional SMN2 product by appending a luciferase reporter gene after the native SMN2 gene, such that inclusion of exon 7 in the expressed product places the luciferase sequence in frame, thus generating functional luciferase enzyme.
NCGC Assay Protocol Summary: This screen utilizes a luciferase reporter gene assay, combining the promoter with the major portion of the native SMN2 cDNA (exons 1 -7, intron 8 , exon 8 fused to luciferase) stably expressed in HEK293 cells. Compounds that increase luciferase signal presumably enhance expression of the functional SMN2 splice variant. Passaging media contained DMEM w/ glutamax (+phenol red) 10% FCS, 1x pen/strep, 200 ug/ml hygro, 1x sodium pyruvate. Assay media contained DMEM w/ glutamax (-phenol red) 10% FCS, 1x pen strep, 1x pyruvate Sequence, Parameter, Value, Description (1) Cells, 5 uL, 2000 cells/well, 1536 TC treated White solid bottom plate (2) Time, 10-12 hours, 37C 5% CO2 (3) Compound, 23 nl, MLSMR Library (4) Control Compound, 23 nL, Sodium butyrate st 4.5mM (final) conc (5) Time, 30-36 hours, 37C 5% CO2 (6) Reagent, 3 ul, One Glo (TM) from Promega (7) Time, 5-15 minutes, Room temp (8) Detector, Viewlux: luminescent read, 60 second integration, high speed 2x binning Keywords: Spinal muscular atrophy, SMA, SMN2, high throughput screening, MLSMR, MLPCN, NIH Roadmap, qHTS and NCGC

SMILES | Potency | activation
O=C(NCCCNCCCNC(=O)c1ccccn1)c1ccccn1 | inactive | 
CC1CN(c2nc(-c3ccc(Br)cc3)nnc2-c2ccccc2)CC(C)N1 (stereo not given) |  | -5.21% [at 9.48 µM] (inactive)
CCC1=Nc2ccccc2-c2nnc(SC)nc2O1 | inactive | 
O=[N+]([O-])c1ccc(-c2nnc(-c3ccccc3)c(NCCCO)n2)cc1 | inactive | 
Clc1nc(NCc2ccco2)c2[nH]cnc2n1 | inactive | 
COCCCN1C(=O)C(=O)/C(=C(/O)c2ccc3c(c2)CC(C)O3)C1c1cccnc1 (stereo not given) | inactive | 
Brc1nc2ncnc(NCc3ccco3)c2[nH]1 | inactive | 
CCOc1ccc2nc(N3CCC(C(=O)N4CCN(c5ccccn5)CC4)CC3)sc2c1 | inactive | 
Clc1ccc(-c2nnc(-c3ccccc3)c(N3CCSCC3)n2)cc1 | inactive | 
NC(=O)C1(N2CCCCC2)CCN(c2nc(-c3ccc(Br)cc3)cs2)CC1 | inactive | 
Clc1ccc(-c2nnc(-c3ccccc3)nc2N2CCSCC2)cc1 |  | 6.97% [at 9.48 µM] (inactive)
FC(F)(F)c1nnc(-c2ccccc2)nc1Oc1ccccc1 | inactive | 
OCCCNc1nc(-c2ccc(Cl)cc2)nnc1-c1ccc(Br)cc1 | inactive | 
Clc1nc(NCc2cccs2)c2[nH]cnc2n1 | inactive | 
Cc1nnc(-c2ccccc2)[nH]c1=O | inactive | 
CCCCOC(C)n1cc(F)c(=O)[nH]c1=O (stereo not given) | inactive | 
FC(F)(F)c1cccc(Oc2nc(-c3ccccc3)nnc2C(F)(F)F)c1 | inactive | 
N#C/C(=C\Nc1ccccc1SC(F)(F)F)c1nc(-c2ccc(Cl)cc2)cs1 | inactive | 
Nn1c(SCC(=O)NCCC2=CCCCC2)nnc1C1CCCCC1 | inactive | 
COC(=O)C1=C(CN2CCc3ccccc32)NC(=O)NC1c1cc(C)ccc1C (stereo not given) | inactive | 

SMILES | Potency | activation
COc1ccc(-c2csc(N3CCC(c4ccccc4)CC3)n2)cc1 | inactive | 
O=c1[nH]c(=O)n(C2CCCO2)cc1Br (stereo not given) | inactive | 
Clc1nc(NCC2CCCO2)c2[nH]cnc2n1 (stereo not given) | inactive | 
Cc1ccc(-c2nnc(-c3ccccc3)c(-c3ccccc3)n2)cc1 | inactive | 
O=C(Nc1cccnc1)/C(N=Nc1c(Cl)cccc1Cl)=C(\O)c1ccccc1 | inactive | 
NC(=O)N1c2ccccc2C=Cc2ccccc21 | inactive | 
Cc1ccc(-c2csc(N3CCC(NS(=O)(=O)c4ccc5c(c4)OCCO5)CC3)n2)cc1 | inactive | 
O=S(=O)(NC1CCCc2ccccc21)c1cnc[nH]1 (stereo not given) | inactive | 
CCOc1c(Cl)cc(C(=O)Nc2ccccc2C(=O)O)cc1Cl | 2820 nM (active) | 
CCC(=O)n1nc(NCc2ccccc2OC)nc1NCc1ccccc1OC | inactive | 
O=[N+]([O-])c1ccc(-c2nnc(-c3ccccc3)c(N3CCOCC3)n2)cc1 | inactive | 
O=C(NCc1cccs1)C(=O)NCC1OCCCN1S(=O)(=O)c1ccccc1 (stereo not given) | inactive | 
O=C1CCC(C(=O)Nc2cccc3ccccc23)N1 (stereo not given) | inactive | 
CCCc1sc(N2CCCC(C(N)=O)C2)nc1-c1ccccc1 (stereo not given) | inactive | 
Cc1[nH]c2ccccc2c1-c1nc(-c2ccc(Cl)cc2)nnc1-c1ccccc1 | inactive | 
FC(F)(F)c1cccc(-c2nnc(-c3ccccc3)c(N3CCOCC3)n2)c1 |  | -5.49% [at 9.48 µM] (inactive)
CC(/C=C/C(=O)NO)=C\[C@@H](C)C(=O)c1ccc(N(C)C)cc1 | 1120 nM (active) | 
O=C(Cc1c(F)cccc1Cl)N1CCN(C(=O)c2ccco2)CC1 | inactive | 
COc1ccc(OC)c(-c2csc(N3CCC(c4ccccc4)CC3)n2)c1 | inactive | 
CN(C)CCCN(C(=O)c1cccs1)c1nc(-c2ccccc2)cs1 | inactive | 
